Experimental data published in PubChem BioAssay AID1159580 (chemical genetic matrix, 2015).
The whole screen tested about 5,500 compounds, of which about 2,000 (36%) were called active. Not shown: some 18% with an inconclusive outcome. Rule as the data show it: active = normalized growth mostly below about 0.91 (no sharp cut-off); inconclusive = no clear call, values can overlap the other calls; inactive = mostly above about 0.92. Some of the results follow.

Assay: chemical genetic growth profiling, strain panel (AID 1159580);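 also: tested at 20 µM; growth read once vehicle control cultures reached saturation at 30 °C; 1 = growth at the plate median or of vehicle wells; lower values mean less growth of the strain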
Conditions: growth OD

Measured: normalized growth

Cn1nnnc1SCC1=C(C(=O)O)N2C(=O)C(NC(=O)C(OC=O)c3ccccc3)C2SC1 (stereo unspecified)
inactive: S. cerevisiae deletion strains, locus YJR075W, strain HOC1, active compounds read low 1.01 | S. cerevisiae deletion strains, locus YKL009W, strain mrt4, active compounds read low 1.02 | S. cerevisiae deletion strains, locus YKL068W, active compounds read low 1.01 | S. cerevisiae deletion strains, locus YKL085W, strain MDH1 (second series), active compounds read low 1 | S. cerevisiae deletion strains, locus YKL085W, strain MDH1, active compounds read low 1 | S. cerevisiae deletion strains, locus YKL160W, strain elf1, active compounds read low 1.01 | S. cerevisiae deletion strains, locus YKL190W, strain CNB1, active compounds read low 1 | S. cerevisiae deletion strains, locus YKR001C, strain vps1, active compounds read low 1.02 | S. cerevisiae deletion strains, locus YKR026C, strain gcn3, active compounds read low 0.989 | S. cerevisiae deletion strains, locus YKR091W, strain srl3, active compounds read low 0.995 | S. cerevisiae deletion strains, locus YLL001W, strain dnm1, active compounds read low 1 | S. cerevisiae deletion strains, locus YLL026W, active compounds read low 0.997 | S. cerevisiae deletion strains, locus YLL041C, strain sdh2, active compounds read low 1 | S. cerevisiae deletion strains, locus YLR027C, strain aat2, active compounds read low 0.992 | S. cerevisiae deletion strains, locus YLR039C, strain RIC1, active compounds read low 1 | S. cerevisiae deletion strains, locus YLR058C, strain SHM2, active compounds read low 1 | S. cerevisiae deletion strains, locus YLR102C, strain apc9, active compounds read low 1.02 | S. cerevisiae deletion strains, locus YLR113W, strain HOG1, active compounds read low 0.941 | S. cerevisiae deletion strains, locus YLR221C, strain rsa3, active compounds read low 0.987 | S. cerevisiae deletion strains, locus YLR258W, strain gsy2, active compounds read low 0.998 | S. cerevisiae deletion strains, locus YLR262C, strain YPT6 (second series), active compounds read low 1.02 | S. cerevisiae deletion strains, locus YLR262C, strain YPT6, active compounds read low 1.04 | S. cerevisiae deletion strains, locus YLR268W, strain sec22, active compounds read low 1.01 | S. cerevisiae deletion strains, locus YLR320W, strain mms22, active compounds read low 0.993 | S. cerevisiae deletion strains, locus YLR330W, strain CHS5, active compounds read low 1 | S. cerevisiae deletion strains, locus YLR342W, strain FKS1 (second series), active compounds read low 0.999 | S. cerevisiae deletion strains, locus YLR342W, strain FKS1, active compounds read low 0.992 | S. cerevisiae deletion strains, locus YLR357W, strain rsc2, active compounds read low 0.94 | S. cerevisiae deletion strains, locus YLR370C, strain arc18, active compounds read low 0.989 | S. cerevisiae deletion strains, locus YLR371W, strain rom2, active compounds read low 1.02 | S. cerevisiae deletion strains, locus YLR384C, strain iki3, active compounds read low 0.991 | S. cerevisiae deletion strains, locus YLR418C, strain cdc73, active compounds read low 1.04 | S. cerevisiae deletion strains, locus YML016C, strain PPZ1, active compounds read low 1.01 | S. cerevisiae deletion strains, locus YML032C, strain rad52, active compounds read low 1.04 | S. cerevisiae deletion strains, locus YML120C, strain ndi1, active compounds read low 1.02 | S. cerevisiae deletion strains, locus YML124C, strain tub3, active compounds read low 1.02 | S. cerevisiae deletion strains, locus YMR058W, strain fet3, active compounds read low 0.998 | S. cerevisiae deletion strains, locus YMR078C, strain ctf18, active compounds read low 1.02 | S. cerevisiae deletion strains, locus YMR125W, strain sto1, active compounds read low 0.989 | S. cerevisiae deletion strains, locus YMR129W, active compounds read low 1 | S. cerevisiae deletion strains, locus YMR205C, strain PFK2, active compounds read low 1.02 | S. cerevisiae deletion strains, locus YMR223W, strain ubp8, active compounds read low 1.02 | S. cerevisiae deletion strains, locus YMR231W, strain pep5, active compounds read low 0.998 | S. cerevisiae deletion strains, locus YMR263W, strain SAP30, active compounds read low 0.999 | S. cerevisiae deletion strains, locus YMR307W, strain GAS1, active compounds read low 1.07 | S. cerevisiae deletion strains, locus YNL067W, strain RPL9B, active compounds read low 1 | S. cerevisiae deletion strains, locus YNL071W, strain lat1, active compounds read low 1 | S. cerevisiae deletion strains, locus YNL128W, strain TEP1, active compounds read low 1.02 | S. cerevisiae deletion strains, locus YNL153C, strain GIM3, active compounds read low 0.997 | S. cerevisiae deletion strains, locus YNL183C, strain NPR1, active compounds read low 0.934 | S. cerevisiae deletion strains, locus YNL209W, strain ssb2, active compounds read low 1 | S. cerevisiae deletion strains, locus YNL233W, strain BNI4, active compounds read low 0.993 | S. cerevisiae deletion strains, locus YNL248C, strain rpa49, active compounds read low 0.986 | S. cerevisiae deletion strains, locus YNL250W, strain rad50, active compounds read low 1.02 | S. cerevisiae deletion strains, locus YNL271C, strain bni1, active compounds read low 1.04 | S. cerevisiae deletion strains, locus YNL298W, strain CLA4, active compounds read low 1.05 | S. cerevisiae deletion strains, locus YNL307C, strain MCK1, active compounds read low 1.03 | S. cerevisiae deletion strains, locus YNL322C, strain KRE1 (second series), active compounds read low 1 | S. cerevisiae deletion strains, locus YNR049C, strain mso1, active compounds read low 0.988 | S. cerevisiae deletion strains, locus YNR052C, strain pop2, active compounds read low 1.03 | S. cerevisiae deletion strains, locus YOL006C, strain TOP1, active compounds read low 1.02 | S. cerevisiae deletion strains, locus YOL012C, strain htz1 0.769 | S. cerevisiae deletion strains, locus YOL147C, strain pex11, active compounds read low 1.02 | S. cerevisiae deletion strains, locus YOR001W, strain rrp6, active compounds read low 0.973 | S. cerevisiae deletion strains, locus YOR061W, strain CKA2, active compounds read low 1.01 | S. cerevisiae deletion strains, locus YOR069W, strain VPS5, active compounds read low 0.993 | S. cerevisiae deletion strains, locus YOR070C, strain gyp1, active compounds read low 0.985 | S. cerevisiae deletion strains, locus YOR080W, strain dia2, active compounds read low 1 | S. cerevisiae deletion strains, locus YOR083W, strain WHI5, active compounds read low 1.01 | S. cerevisiae deletion strains, locus YOR106W, strain vam3, active compounds read low 1.02 | S. cerevisiae deletion strains, locus YOR136W, strain idh2, active compounds read low 1.03 | S. cerevisiae deletion strains, locus YOR144C, strain elg1, active compounds read low 1.01 | S. cerevisiae deletion strains, locus YOR184W, strain ser1, active compounds read low 1.02 | S. cerevisiae deletion strains, locus YOR231W, strain MKK1, active compounds read low 0.983 | S. cerevisiae deletion strains, locus YOR265W, strain rbl2, active compounds read low 1.01 | S. cerevisiae deletion strains, locus YOR270C, strain vph1, active compounds read low 1.01 | S. cerevisiae deletion strains, locus YOR290C, strain snf2, active compounds read low 1.01 | S. cerevisiae deletion strains, locus YOR316C, strain cot1, active compounds read low 1.02 | S. cerevisiae deletion strains, locus YPL051W, strain arl3, active compounds read low 0.983 | S. cerevisiae deletion strains, locus YPL055C, strain LGE1, active compounds read low 1.02 | S. cerevisiae deletion strains, locus YPL078C, strain atp4, active compounds read low 1.01 | S. cerevisiae deletion strains, locus YPL106C, strain sse1, active compounds read low 1.01 | S. cerevisiae deletion strains, locus YPL240C, strain hsp82, active compounds read low 0.995 | S. cerevisiae deletion strains, locus YPL241C, strain CIN2, active compounds read low 1 | S. cerevisiae deletion strains, locus YPL256C, strain CLN2, active compounds read low 0.999 | S. cerevisiae deletion strains, locus YPR119W, strain clb2, active compounds read low 1.02 | S. cerevisiae deletion strains, locus YPR141C, strain kar3, active compounds read low 1.01 | S. cerevisiae deletion strains, locus YPR163C, strain tif3, active compounds read low 1.04 | S. cerevisiae deletion strains, locus YPR167C, strain met16, active compounds read low 1.02 | S. cerevisiae deletion strains, strain wtn01, active compounds read low 1.01 | S. cerevisiae strains, strain wild type, active compounds read low 1
